# Of roughly 8,800 targets only a part is listed; those with a hit were picked by preference. About 0.5% of all pairs of compound and target were hits. Values without a mark were called inactive.
# Legend:
# Assay in all cases: log2 fold change, soluble protein after heating vs DMSO (PISA); higher = thermal stabilisation; K562 lysate, 10 uM; active = over 0.2 and 3.5 SD of the protein, either way, in both replicates (recomputed)
# [1] = compound: NCC(=O)Nc1ccc(-n2nc(C(F)(F)F)cc2-c2ccc3c(ccc4ccccc43)c2)cc1
# Procedure, shortened: (§1)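 Dounce homogenisation of K562 pellets in PBS pH 7.4 with 1 mM MgCl2 produced a crude extract, used at 1 mg/mL protein. Exposure to 10 μM compound lasted 30 min, and aliquots were then heated for 3 min across 48°C-58°C, pooled and brought to 0.5% NP-40 at 4°C. The supernatant after 21,000xg for 90 min was quantified by TMTpro 16plex LC-MS/MS with channel sums equalised. Duplicate values are given as log-two fold change in thermal stability relative to solvent controls.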
# vorinostat = compound: O=C(CCCCCCC(=O)Nc1ccccc1)NO [vorinostat]
# Procedure, shortened: as §1
# silmitasertib = compound: O=C(O)c1ccc2c(c1)nc(Nc1cccc(Cl)c1)c1ccncc12 [silmitasertib]
# Procedure, shortened: as §1
# [2] = compound: O=C1NC(=O)C(c2cnc3ccccn23)=C1c1cn2c3c(cc(F)cc13)CN(C(=O)N1CCCCC1)CC2
# Procedure, shortened: as §1
# entospletinib = compound: c1cn2cc(-c3ccc4cn[nH]c4c3)nc(Nc3ccc(N4CCOCC4)cc3)c2n1 [entospletinib]
# Procedure, shortened: as §1
# UniProt Q9Y287, sequence (Q9Y287 whole entry, looked up): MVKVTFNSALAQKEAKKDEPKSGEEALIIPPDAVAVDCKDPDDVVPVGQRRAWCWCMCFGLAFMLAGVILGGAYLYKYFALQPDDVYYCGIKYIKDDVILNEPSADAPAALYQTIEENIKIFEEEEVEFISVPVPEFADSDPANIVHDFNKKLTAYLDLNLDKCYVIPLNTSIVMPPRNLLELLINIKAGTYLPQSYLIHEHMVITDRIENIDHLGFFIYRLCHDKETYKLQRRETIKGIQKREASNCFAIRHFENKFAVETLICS
# UniProt Q8WVV9, sequence (Q8WVV9 whole entry, looked up): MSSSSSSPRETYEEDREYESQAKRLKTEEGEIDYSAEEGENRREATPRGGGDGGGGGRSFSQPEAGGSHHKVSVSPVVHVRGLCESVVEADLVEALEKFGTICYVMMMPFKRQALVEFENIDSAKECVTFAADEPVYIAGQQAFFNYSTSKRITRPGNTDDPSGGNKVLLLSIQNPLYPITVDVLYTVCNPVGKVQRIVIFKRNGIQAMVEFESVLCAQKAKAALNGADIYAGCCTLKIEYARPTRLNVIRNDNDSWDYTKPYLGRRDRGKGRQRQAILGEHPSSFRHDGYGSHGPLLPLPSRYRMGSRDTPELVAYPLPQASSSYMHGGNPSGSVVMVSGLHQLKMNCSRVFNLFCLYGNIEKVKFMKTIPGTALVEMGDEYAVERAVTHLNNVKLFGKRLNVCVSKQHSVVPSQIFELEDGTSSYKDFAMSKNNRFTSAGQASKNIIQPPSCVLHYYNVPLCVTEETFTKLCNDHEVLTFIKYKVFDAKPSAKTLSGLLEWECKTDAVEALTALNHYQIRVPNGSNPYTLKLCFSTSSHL
# UniProt P17096, sequence (P17096 whole entry, looked up): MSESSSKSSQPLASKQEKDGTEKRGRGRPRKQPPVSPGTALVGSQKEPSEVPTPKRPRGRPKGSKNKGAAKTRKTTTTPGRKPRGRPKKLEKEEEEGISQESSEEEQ
# UniProt Q01581, sequence (Q01581 whole entry, looked up): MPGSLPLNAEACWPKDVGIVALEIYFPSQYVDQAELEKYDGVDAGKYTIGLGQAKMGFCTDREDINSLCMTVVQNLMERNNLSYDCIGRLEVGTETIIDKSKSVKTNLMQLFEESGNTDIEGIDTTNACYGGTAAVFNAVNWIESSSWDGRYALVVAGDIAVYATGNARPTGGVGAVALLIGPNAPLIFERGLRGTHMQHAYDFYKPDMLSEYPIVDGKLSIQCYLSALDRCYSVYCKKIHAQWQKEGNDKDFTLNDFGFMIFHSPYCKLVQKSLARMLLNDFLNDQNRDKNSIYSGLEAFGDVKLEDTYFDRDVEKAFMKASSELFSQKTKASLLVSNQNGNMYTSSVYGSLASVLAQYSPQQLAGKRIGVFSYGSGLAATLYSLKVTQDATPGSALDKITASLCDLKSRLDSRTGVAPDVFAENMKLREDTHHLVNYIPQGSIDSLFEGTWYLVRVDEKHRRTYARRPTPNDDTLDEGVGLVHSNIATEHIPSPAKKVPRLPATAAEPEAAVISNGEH
# UniProt Q96SY0, sequence (Q96SY0 whole entry, looked up): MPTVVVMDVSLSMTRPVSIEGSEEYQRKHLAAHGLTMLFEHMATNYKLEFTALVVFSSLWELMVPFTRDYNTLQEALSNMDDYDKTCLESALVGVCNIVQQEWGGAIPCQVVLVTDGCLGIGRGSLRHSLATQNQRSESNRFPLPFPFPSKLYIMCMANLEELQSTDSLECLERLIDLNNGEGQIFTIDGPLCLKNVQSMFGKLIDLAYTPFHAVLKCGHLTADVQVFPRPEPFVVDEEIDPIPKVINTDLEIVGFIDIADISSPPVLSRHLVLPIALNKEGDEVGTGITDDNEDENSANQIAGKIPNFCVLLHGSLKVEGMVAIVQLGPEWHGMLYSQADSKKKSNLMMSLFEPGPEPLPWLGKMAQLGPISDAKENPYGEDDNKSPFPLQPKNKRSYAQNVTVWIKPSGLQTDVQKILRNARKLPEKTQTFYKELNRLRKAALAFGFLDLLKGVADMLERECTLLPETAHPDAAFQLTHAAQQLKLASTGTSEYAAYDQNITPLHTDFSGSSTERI
# UniProt Q8NEC7, sequence (Q8NEC7 whole entry, looked up): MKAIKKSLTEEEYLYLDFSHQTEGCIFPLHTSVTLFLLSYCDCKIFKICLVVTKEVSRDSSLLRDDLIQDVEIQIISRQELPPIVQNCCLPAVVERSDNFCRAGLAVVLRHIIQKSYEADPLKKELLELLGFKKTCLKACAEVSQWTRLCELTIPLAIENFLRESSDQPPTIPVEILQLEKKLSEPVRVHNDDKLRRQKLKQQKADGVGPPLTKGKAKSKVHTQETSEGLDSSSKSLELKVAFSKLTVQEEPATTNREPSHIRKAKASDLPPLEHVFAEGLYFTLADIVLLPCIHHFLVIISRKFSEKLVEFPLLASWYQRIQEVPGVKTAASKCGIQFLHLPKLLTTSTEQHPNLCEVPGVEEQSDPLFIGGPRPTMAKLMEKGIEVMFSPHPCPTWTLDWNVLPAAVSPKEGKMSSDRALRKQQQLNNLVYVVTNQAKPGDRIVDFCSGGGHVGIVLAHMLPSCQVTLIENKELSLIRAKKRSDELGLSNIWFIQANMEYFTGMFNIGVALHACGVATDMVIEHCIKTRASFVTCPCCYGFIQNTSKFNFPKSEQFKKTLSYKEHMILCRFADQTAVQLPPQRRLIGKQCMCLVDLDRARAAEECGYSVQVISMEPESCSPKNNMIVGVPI
# UniProt Q9NPR9, sequence (Q9NPR9 whole entry, looked up): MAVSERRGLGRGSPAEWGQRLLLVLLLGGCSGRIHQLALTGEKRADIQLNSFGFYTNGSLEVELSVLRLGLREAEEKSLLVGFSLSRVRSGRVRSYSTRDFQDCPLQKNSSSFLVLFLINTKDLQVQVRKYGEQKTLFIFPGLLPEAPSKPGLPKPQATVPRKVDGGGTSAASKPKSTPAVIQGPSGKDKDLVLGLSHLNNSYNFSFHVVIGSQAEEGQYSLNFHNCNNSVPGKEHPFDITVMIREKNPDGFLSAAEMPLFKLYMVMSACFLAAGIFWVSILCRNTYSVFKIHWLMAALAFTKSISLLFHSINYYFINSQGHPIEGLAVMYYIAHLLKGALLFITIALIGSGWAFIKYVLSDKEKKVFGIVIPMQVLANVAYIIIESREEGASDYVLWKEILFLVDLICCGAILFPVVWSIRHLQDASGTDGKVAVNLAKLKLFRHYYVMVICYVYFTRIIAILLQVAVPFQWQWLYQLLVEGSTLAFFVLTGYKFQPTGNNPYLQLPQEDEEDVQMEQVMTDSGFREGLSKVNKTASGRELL
# UniProt P23677, sequence (P23677 whole entry, looked up): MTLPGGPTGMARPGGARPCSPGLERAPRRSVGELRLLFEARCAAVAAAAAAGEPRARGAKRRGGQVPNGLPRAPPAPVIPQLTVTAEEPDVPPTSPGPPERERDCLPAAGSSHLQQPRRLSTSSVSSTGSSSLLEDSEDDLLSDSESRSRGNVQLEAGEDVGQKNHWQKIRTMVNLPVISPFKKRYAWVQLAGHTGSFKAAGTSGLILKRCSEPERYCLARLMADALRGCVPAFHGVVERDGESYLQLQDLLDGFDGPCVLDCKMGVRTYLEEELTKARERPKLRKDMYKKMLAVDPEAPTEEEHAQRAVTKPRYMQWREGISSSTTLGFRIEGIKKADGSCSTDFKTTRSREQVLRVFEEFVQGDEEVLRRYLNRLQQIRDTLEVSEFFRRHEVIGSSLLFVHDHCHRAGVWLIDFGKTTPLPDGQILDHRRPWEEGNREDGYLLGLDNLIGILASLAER
# UniProt P09211, sequence (P09211 whole entry, looked up): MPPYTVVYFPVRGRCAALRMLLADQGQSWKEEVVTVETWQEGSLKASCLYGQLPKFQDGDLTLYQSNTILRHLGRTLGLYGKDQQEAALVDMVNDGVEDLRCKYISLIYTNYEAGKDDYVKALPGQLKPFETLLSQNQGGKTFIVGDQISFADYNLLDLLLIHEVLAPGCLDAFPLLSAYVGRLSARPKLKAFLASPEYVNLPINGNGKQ
# UniProt Q9Y5Q9, sequence (Q9Y5Q9 whole entry, looked up): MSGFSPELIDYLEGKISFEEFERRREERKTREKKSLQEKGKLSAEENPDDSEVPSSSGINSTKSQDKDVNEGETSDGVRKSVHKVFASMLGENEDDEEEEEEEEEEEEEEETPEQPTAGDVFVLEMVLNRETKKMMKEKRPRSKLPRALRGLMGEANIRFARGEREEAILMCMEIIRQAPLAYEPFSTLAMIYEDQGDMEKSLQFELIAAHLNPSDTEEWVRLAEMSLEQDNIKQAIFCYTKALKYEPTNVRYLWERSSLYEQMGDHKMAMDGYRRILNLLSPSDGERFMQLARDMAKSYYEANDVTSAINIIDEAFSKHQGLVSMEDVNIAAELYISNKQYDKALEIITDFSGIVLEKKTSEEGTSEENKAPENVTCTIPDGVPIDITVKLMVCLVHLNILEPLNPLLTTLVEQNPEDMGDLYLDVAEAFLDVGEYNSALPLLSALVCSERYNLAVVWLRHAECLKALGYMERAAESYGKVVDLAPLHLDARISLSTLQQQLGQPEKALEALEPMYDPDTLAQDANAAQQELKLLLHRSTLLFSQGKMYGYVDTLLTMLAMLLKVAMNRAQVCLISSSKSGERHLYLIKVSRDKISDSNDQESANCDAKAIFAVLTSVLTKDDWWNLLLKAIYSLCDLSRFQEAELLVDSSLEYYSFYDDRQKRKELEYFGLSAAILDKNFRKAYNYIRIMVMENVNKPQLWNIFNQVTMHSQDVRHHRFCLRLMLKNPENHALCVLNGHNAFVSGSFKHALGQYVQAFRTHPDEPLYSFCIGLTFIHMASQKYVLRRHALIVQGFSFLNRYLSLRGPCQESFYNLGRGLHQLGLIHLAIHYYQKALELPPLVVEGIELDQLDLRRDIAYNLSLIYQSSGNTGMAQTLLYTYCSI
# UniProt Q9BUE6, sequence (Q9BUE6 whole entry, looked up): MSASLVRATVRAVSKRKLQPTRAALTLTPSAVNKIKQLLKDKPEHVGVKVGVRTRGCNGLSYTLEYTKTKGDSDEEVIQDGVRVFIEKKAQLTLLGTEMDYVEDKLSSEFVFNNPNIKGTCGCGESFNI
Target,log2 fold change [1],log2 fold change (vorinostat),log2 fold change (silmitasertib),log2 fold change [2],log2 fold change (entospletinib)
HADHB (UniProt P55084),0.047,-0.199,-0.033,0.269,0.063
HMGB1 (UniProt P09429),-0.024,0.083,0.017,0.098,-0.014
IL18R1 (UniProt Q13478),-0.246,0.198,-0.33,0.075,-0.084
GSTP1 (UniProt P09211),-0.011,-0.352 (active),0.127,0.04,-0.001
GLYR1 (UniProt Q49A26),-0.006,-0.033,-0.022,-0.007,-0.041
HACE1 (UniProt Q8IYU2),0.183,-0.126,-0.002,0.084,0.012
HNRNPM (UniProt P52272),-0.008,-0.235 (active),0.022,-0.05,0.015
IMMT (UniProt Q16891),-0.005,0.056,0.033,0.016,0.017
HNRNPLL (UniProt Q8WVV9),0.009,-0.653 (active),0.035,0.004,0.034
ITPKA (UniProt P23677),0.033,-0.36 (active),0.09,-0.101,0.081
HDAC10 (UniProt Q969S8),0.147,0.211,0.156,-0.032,0.053
HNRNPDL (UniProt O14979),-0.032,0.133,-0.01,0.01,0.01
HNRNPL (UniProt P14866),0.005,-0.445 (active),0.072,0.028,0.007
INF2 (UniProt Q27J81),-0.023,-0.333 (active),-0.027,0.018,-0.09
HMGCS1 (UniProt Q01581),0.018,0.53 (active),0.011,0.013,-0.002
GRK6 isoform 2 (UniProt P43250),0.001,-0.227,0.48 (active),-0.012,-0.123
GSTCD (UniProt Q8NEC7),-0.025,-0.356 (active),0.024,-0.027,-0.066
ISCA1 isoform 2 (UniProt Q9BUE6),-0.005,0.043,0.015,0.004,0.071
INTS14 (UniProt Q96SY0),-0.008,-0.311 (active),0.002,0.023,0.026
ITM2B (UniProt Q9Y287),-0.101,0.141,0.013,0.004,–
HIST2H2AA3 (UniProt Q6FI13),-0.056,0.12,-0.073,0.068,-0.106
HNRNPM (UniProt M0R019),-0.198,–,–,–,–
GTF3C3 (UniProt Q9Y5Q9),-0.007,-0.291 (active),0.018,0.011,-0.052
HMGA1 (UniProt P17096),0.056,0.111,0.001,0.038,-0.011
GPR108 (UniProt Q9NPR9),-0.001,-0.024,0.001,-0.007,-0.008

# Source: the supplement of paper PMC10849652
